# High-throughput results deposited in PubChem by National Center for Advancing Translational Sciences (NCATS).
# An excerpt weighted towards active compounds, which were near 9.3% of everything screened.
# Rab9 prom act – activates the Rab9 promoter | Huh7 Rab9 promoter-luciferase reporter, luminescence, 24 h | 320,000 compounds, 2.8% hits | Potency, µM (highest dose often 9.22 µM), inactives show top-dose activation, negative = inhibition, most hits filed as activators; note: % of control where 0% means no effect; nearly all actives have a fitted effect of over 60% in size
#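 Rab9 promoter-driven luciferase in stably transfected Huh7 cells; 1500 cells/well rested 2 h, exposed to compound in DMSO for 24 h at 37 °C, 5% CO2. Luminescence read 10 min after adding luciferase reagent at ambient temperature.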
# ELG1 genotox – genotoxicity induction in ELG1-luciferase HEK293T cells | HEK293T ELG1-luciferase reporter, luminescence, 16 h | Potency, µM (top dose mostly 46 µM), for the others: top-dose activity change, positive = activation, usual class: activators | 330,000 compounds, 1.3% hits; note: % of control where 0% means no effect; nearly all actives have a fitted effect of over 60% in size
#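 Genotoxic stress is detected as increased luminescence from luciferase-tagged ELG1 in HEK293T cells, measured with ONE-Glo after a 16 hr treatment at 37 °C.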
# SMN2 splice up – increases expression of the SMN2 splice variant. HEK293 SMN2-luciferase splicing reporter, luminescence, 30-36 h. Potency, µM (doses to about 46.1 µM), inactives show at the top dose activity change, positive = activation, most hits filed as activators. 210,000 compounds, 2.8% hits. AID 1458; note: % of control where 0% means no effect; nearly all actives have a fitted effect of over 55% in size
#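 qHTS luciferase splicing reporter: luminescence rises when SMN2 exon 7 is included in transfected HEK293 cells. Compound exposure lasted 30-36 h at 37C, with 4.5 mM final sodium butyrate as control, followed by a ONE-Glo read.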
# ELG1 repair inh – blocks ELG1-dependent DNA repair in HEK293T cells. Potency, µM (doses to about 46.1 µM), without a hit: at the highest dose activity change, negative = inhibition, actives largely listed as inhibitors. HEK293T ELG1-luciferase reporter, luminescence, 16 h; DNA damage induced by 5-fluorouridine. AID 504467. 330,000 compounds, 2.3% hits; note: % is set by controls: 0 for no effect and ±100 for the full control effect; nearly all actives have a fitted effect of over 55% in size
#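 5-Fluorouridine DNA damage + compound/DMSO, 2,000 cells/well, 16 h, 37 °C/5% CO2. ONE-Glo, 30 min RT, luminescence. Readout = decrease in reporter signal.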
# FLuc counter – inhibits or activates purified firefly luciferase, miR-21 counter-screen; P08659; 360,000 compounds, 6.9% hits; purified FLuc, Km substrates, luminescence inhibition; Potency, µM (titrated, usually from 57.5 µM), for inactives: at the top dose activity change, negative = inhibition, most hits filed as inhibitors;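 note: plate controls were vehicle for no effect and reference inhibitor for full effect; nearly all actives have a fitted effect of over 55% in size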
# Target sequence (P08659 whole entry, looked up): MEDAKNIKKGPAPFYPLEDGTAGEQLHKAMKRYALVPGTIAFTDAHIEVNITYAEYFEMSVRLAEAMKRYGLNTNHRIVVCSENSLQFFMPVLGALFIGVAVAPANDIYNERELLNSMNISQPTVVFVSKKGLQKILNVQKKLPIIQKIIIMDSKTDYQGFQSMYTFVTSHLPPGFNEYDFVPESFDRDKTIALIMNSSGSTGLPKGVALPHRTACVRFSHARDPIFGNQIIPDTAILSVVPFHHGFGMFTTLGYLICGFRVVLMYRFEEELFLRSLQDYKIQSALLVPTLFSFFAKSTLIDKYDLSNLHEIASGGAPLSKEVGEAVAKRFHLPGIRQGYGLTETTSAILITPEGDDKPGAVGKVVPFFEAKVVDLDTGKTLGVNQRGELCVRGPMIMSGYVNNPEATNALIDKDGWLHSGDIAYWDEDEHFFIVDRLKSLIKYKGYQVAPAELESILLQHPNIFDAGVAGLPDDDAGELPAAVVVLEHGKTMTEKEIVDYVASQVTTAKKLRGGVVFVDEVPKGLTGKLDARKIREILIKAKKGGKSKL
#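 Purified P. pyralis luciferase (10nM final) with 10uM D-luciferin and 10uM ATP (Km levels) in 50mM Tris acetate pH 7.5, 10mM Mg acetate, 0.01% Tween-20, 0.05% BSA; qHTS 6-point titration, ~60 µM downward; luminescence read.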
# NPC1 promoter act – activators of NPC1 promoter. 320,000 compounds, 2.4% hits. Potency, µM (doses to about 9.22 µM), for the others: at the top dose activation, most hits filed as activators. Huh7 NPC1 promoter luciferase reporter, 24 h. AID 485313; note: % of control where 0% means no effect; nearly all actives have a fitted effect of over 60% in size
#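 Compounds in DMSO were transferred onto Huh7 NPC1-luciferase reporter cells pre-incubated 2 h; after 24 h at 37 °C, Amplite reagent was dispensed and luminescence recorded 10 min later.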
# * = called active by the depositor; ? = inconclusive; / = not tested or not shown; [ ] = dose if it differs, or a comment. Calls come from the whole dose curve; as a rule, active = well fitted curve in the direction sought with a large enough effect; inconclusive = small, poorly fitted or top-dose-only effect, or another doubt; inactive = no such curve, though single readings can be large; an effect the other way counts as inactive or inconclusive. Potency is the fitted concentration of half-maximal effect.
SMILES,Rab9 prom act,ELG1 genotox,SMN2 splice up,ELG1 repair inh,FLuc counter,NPC1 promoter act
Cc1ccc2c(c1)N(CCC(=O)NCCN1CCOCC1)C(=O)CO2,5%,-1%,11%,-9%,-2%,2%
O=C(Nc1cccc([N+](=O)[O-])c1)c1ccc(CN2CCOCC2)cc1,24%,7%,/,4%,17µM*,22%
CN(C)c1ccc(CNc2ccccn2)cc1,?,?,/,?,13µM*,?
COc1ccc(-n2c(=O)[nH]cc(C(=O)Nc3ccc(NC(C)=O)cc3)c2=O)cc1,-2%,-1%,-6%,8%,-9%,-8%
O=C(CCc1ccccc1)Nc1ccccc1F,2.8µM*,?,16µM*,?,12µM*,?
COc1ccc(N=N/C(=C\O)C(=O)c2ccco2)cc1,7%,-4%,3%,?,24µM*,21%
COc1cccc(C2c3c(oc4ccc(C)cc4c3=O)C(=O)N2CCCN2CCOCC2)c1OC (stereo unspecified),/,/,/,/,-1%,/
C/C(=C\c1ccccc1)C(=O)n1nnc2ccccc21,8%,1%,-3%,?,19µM*,-1%
c1ccc(CSc2nnc(-c3ccco3)o2)cc1,?,?,/,?,17µM*,?
Cc1cccn2c(=O)c(/C=C(\C#N)S(=O)(=O)c3ccccc3)c(N3CCCCC3)nc12,-9%,-8%,/,?,1%,-5%
N#C/C(=C/c1cccs1)c1ccccn1,4.5µM*,?,/,?,12µM*,2.8µM*
O=C(Cc1cccs1)Nc1nc2c(s1)CCCC2,2.8µM*,?,13µM*,?,17µM*,?
CCn1cc(C(=O)N[C@H](C(=O)O)C(C)C)c(=O)c2cc3c(cc21)OCO3,-9%,-1%,/,-3%,7%,-2%
c1ccc(CCCOCCC2CO2)cc1 (stereo unspecified),5%,0%,/,0%,1%,-5%
Cc1ccc(NC(=S)NC(=O)C2CCC2)cc1C,4µM*,?,/,?,9.5µM*,1.4µM*
CCCC(=O)Nc1ccc(NC(=O)c2ccco2)c(OC)c1,?,?,?,?,15µM*,?
Cn1c(=O)c2c(n(Cc3ccccc3)c1=O)NC(=O)C2CC(=O)O (stereo unspecified),-3%,4%,14%,-2%,1%,-3%
COc1ccc(CNC(=O)c2ccccc2NS(C)(=O)=O)cc1,-2%,1%,4%,2%,-2%,1%
CCS(=O)(=O)N1Cc2ccccc2CC1C(=O)Nc1nc2ccccc2s1 (stereo unspecified),10%,2.3µM*,-47%,?,5.4µM*,1%
COc1cccc(NC(=O)c2cn(C)c(=O)c3cc(OC)c(OC)cc23)c1,1%,-5%,0%,-26%,4%,-8%
Cc1ccc(-n2ncc3c(N4CCN(C)CC4)ncnc32)cc1Cl,/,/,/,/,5.4µM*,/
Cn1cccc1/C=N/NC(=O)Cc1cccc2ccccc12,-8%,-2%,-50%,13µM*,-15%,-7%
COC(=O)c1ccc(CNC(=O)COC(=O)c2ccccc2-c2ccccc2)cc1,-8%,-4%,/,?,?,-4%
Cc1ccc(N=Nc2cc(C)ccc2O)c(C)c1,?,?,/,?,4.8µM*,?
COCc1c(C(=O)Nc2ccc3nc(N4CCOCC4)sc3c2)oc2ccccc12,-5%,-11%,/,13µM*,/,4%
COc1ccc2c(c1)C(=O)C(=O)N2CC1COc2ccccc2O1 (stereo unspecified),1%,0%,/,0%,-16%,-1%
